Screens from PubChem.
Dicer processing: inhibitors of Dicer pre-microRNA processing, primary screen, biochemical, cat-ELCCA, chemiluminescence. Endoribonuclease Dicer (Homo sapiens), Q9UPY3. cat-ELCCA pre-miR-21 Dicer processing; hits give high values. z-score at 25 µM. actives 6% (n = 47,000). AID 1347074, 2019; in the data active = z-score above about 3, passing the limit was not always enough;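 note: plate controls were vehicle for no effect and no enzyme for full effect; higher signal means more uncleaved substrate so more Dicer inhibition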
The depositor's hits bear a star; ! = repeats disagree. The sample as a whole holds a higher share of hits than the screen did.

SMILES	Dicer processing
COc1ccc(NC(=O)/C(C#N)=C/N(C)C)c(OC)c1	-0.58
Cn1c(=O)c2c(nc(Br)n2Cc2ccc(Cl)cc2)n(C)c1=O	4.21*
CCC(C)OC(=O)C(C)Oc1ccc2c(=O)c(Oc3cccc(C)c3)coc2c1 (configuration not stated)	-1.06
CSc1sc(C#N)c2c1/C(=N/OC(=O)c1ccc(Cl)cc1)CCC2	-2.43
Cc1ccc(SCc2cc(=O)[nH]c(Nc3nc(C)c4cccc(C)c4n3)n2)cc1	1.82
Cc1c(C(=O)N2CCN(C)CC2)sc2ncn(CC(=O)N3CCOCC3)c(=O)c12	-2.81
N#Cc1c(NC(=O)c2ccco2)sc2c1CCCCC2	2.56
Cc1ccsc1/C=C/C(=O)O/N=C/c1c(Cl)cccc1Cl	-0.4
COCc1cc(C)nc2sc(C(=O)N3CCCC3)c(N)c12	3.92*
N#C/C(=C\NCc1ccco1)S(=O)(=O)c1ccc(Cl)cc1	-0.94
COc1ccc(-c2noc(COc3ccc4c(c3)CCCC4)n2)cc1OC	0.93
COc1ccc(OC)c(C2C(C(=O)OCCOc3ccccc3)=C(C)NC3=C2C(=O)CC(C)(C)C3)c1 (configuration not stated)	0.9
CCSCCOC(=O)C1=C(C)NC2=C(C(=O)CC(c3ccccc3Cl)C2)C1c1cccc(O)c1 (configuration not stated)	1.36
COc1cccc2c1OC(c1ccncc1)N1N=C(c3cc(Cl)ccc3O)CC21 (configuration not stated)	2.2
COc1ccc(C(c2ccc(N(C)C)cc2)c2ccc(N(C)C)cc2)c(C)c1C	3.2*
CCOC(=O)c1cc(C)ccc1NC(=O)c1ccc(Cl)cc1	-0.46
Cc1nonc1NC(=O)N1CCOCC1	5.94*
Cc1ccc(NC(=S)NC(C)(C)C)c(C)c1	12.6
O=C(CSc1nc2ccccc2c(=O)n1Cc1ccco1)c1ccccc1	-1.3
CC(=O)NNC(=O)C(C)n1nnc(-c2cc(C(F)(F)F)cc(C(F)(F)F)c2)n1 (configuration not stated)	-0.56
Cc1cc(C)nc(N2N=C(CSc3nnnn3-c3ccccc3)CC2=O)n1	-1.53
O=c1oc2ccc(NS(=O)(=O)c3ccc(F)cc3)cc2s1	4.91*
Cn1ncc2c(O/N=C(\N)c3cc(C(F)(F)F)cc(C(F)(F)F)c3)ncnc21	-0.36
O=C(CC1(O)C(=O)N(CCc2ccccc2)c2ccc(Cl)cc21)c1cccs1 (configuration not stated)	4.2*
Cc1ccc(C(=O)N2CCN(C(=O)CSc3nnc(N)s3)C2)cc1	-0.88
SMILES	Dicer processing
O=C1/C(=C\c2ccccc2)N=C(c2ccccc2)N1c1ccccc1	-0.09
CCOC(=O)c1c(NC(=O)c2cccs2)sc2c1CCCC2	-1.06
CC(C)S(=O)(=O)C/C(N)=N/OC(=O)c1cc(Cl)cc(Cl)c1	5.38*
Cc1cc([N+](=O)[O-])ccc1S(=O)(=O)NNC(=O)CSc1nc2cccnc2s1	0.06
Clc1ccc(CN2CCN(Cc3ccco3)CC2)cc1	0.11
Cc1ccc(/C(C#N)=C2C=C(Cl)/C(=N/O)C=C\2Cl)cc1	3.76*
CCOC(=O)C(=O)Nc1nc2ccc(S(C)(=O)=O)cc2s1	5.83*
COc1ccc(-c2nc(-c3cccnc3)no2)cc1	1.78
O=C(c1ccc(Cl)c(Cl)c1)c1nn2c(nc(=O)c3ccccc32)s1	-3.6
CCC(C)OC(=O)Cn1nnc2sc3c(c2c1=O)CCC(C)C3 (configuration not stated)	2.05
Cc1ccccc1C1=NC(C(F)(F)F)(C(F)(F)F)N=C(N2CCOCC2)O1	-0.79
Cc1onc(-c2ccccc2)c1C(=O)NC1CCCCC1NC(=O)c1c(-c2ccccc2)noc1C (configuration not stated)	-0.3
COc1ccccc1C1Nc2cccc3cccc(c23)N1	2.16
CC(CN1c2ccccc2Sc2ccccc21)N(C)C (configuration not stated)	3.8*!
Cc1cc(NS(=O)(=O)c2ccc(NC(=O)c3ccc4nccnc4c3)cc2)no1	0.22
CS/C(=N\S(=O)(=O)c1ccccc1)NNC(=O)c1c(-c2c(Cl)cccc2Cl)noc1C	-0.54
Brc1ccc2c(c1)C1CC(c3ccccc3)=NN1C(c1cccnc1)O2 (configuration not stated)	1.04
CCCS(=O)(=O)C/C(N)=N/OC(=O)c1ccc(Cl)cc1	-0.54
CC1=C(C(=O)Nc2ccccc2)C(c2ccccn2)n2nnnc2N1 (configuration not stated)	2.28
Cc1cc(C)cc(CC2CC(=O)N(c3ccccc3)C2=O)c1 (configuration not stated)	-4.42
COc1ccc(C2Oc3ccccc3C3CC(c4cc(OC)ccc4O)=NN32)cc1 (configuration not stated)	9.84*
CS(=O)(=O)c1ccc2nc(NC(=O)c3cc4ccccc4o3)sc2c1	4.24*
COc1cc(C2c3c(oc4ccc(C)cc4c3=O)C(=O)N2c2nccs2)ccc1O (configuration not stated)	1.64
CCN(CC)c1ccc(C2C3=C(CC(C)(C)CC3=O)Nc3ncnn32)cc1 (configuration not stated)	2.24
COc1ccc(C2Oc3ccccc3C3=C2C(c2ccccc2)n2ncnc2N3)cc1 (configuration not stated)	-0.3
SMILES	Dicer processing
O=C(Cn1cc(C(=O)c2ccco2)c2ccccc21)NCc1ccco1	-1.09
CCN(CC)C(=O)Cn1cnc2sc(C(=O)N3CC(C)CC(C)C3)c(C)c2c1=O (configuration not stated)	-0.67
CC1CC(NC(=S)Nc2ccc(I)cc2F)CC(C)(C)C1 (configuration not stated)	1.04
CCCc1cnc(N2CCN(c3ncnc4scc(-c5ccccc5)c34)CC2)nc1	-1.68
Cc1ccc(N2C(=O)C3CN=NC3(C)C2=O)cc1 (configuration not stated)	1.81
Cc1cc(C)c2c(n1)sc1c(SCc3ccc(F)cc3)ncnc12	1.03
Oc1[nH]c2ccccc2c1N=Nc1nc(-c2ccc(Br)cc2)cs1	4.76
COC(=O)C1=C(C)NC2=C(C(=O)CC(c3ccc(OC)c(OC)c3)C2)C1c1ccc(OC)cc1OC (configuration not stated)	2.89
c1nc(N2CCOCC2)c2sccc2n1	0.95
COc1ccc(C2NC(c3ccc(OC)cc3)C(C)C(=O)C2C)cc1 (configuration not stated)	-0.54
CCOC(=O)c1nnn(-c2nonc2N)c1-c1cccc2ccccc12	3.99*
Cc1occc1C(=O)NCCCn1ccnc1	0.49
O=C1CC(c2ccc(F)cc2)c2ccc3ccccc3c2N1 (configuration not stated)	-0.44
CCOc1ccc(C2Nn3c(C)nnc3SC2C(=O)N(CC)CC)cc1 (configuration not stated)	0.04
Nc1cccc(NC(=O)c2ccccc2O)c1	5.88*
C=C(C)CSc1nc2sc3c(c2c(=O)[nH]1)CCCC3	0.28
CCOC(=O)c1sc(SC)c2c1CCCC2O (configuration not stated)	-1.78
CC(C)(C)OC(=O)NCCNC(=O)Nc1ccccc1C(F)(F)F	-0.78
CC1CC(NC(=S)NC2CC3CC2C2C=CCC32)CC(C)(C)C1 (configuration not stated)	3.11*
O=C(CN1CCCCC1)N1c2ccccc2CCc2ccccc21	1.29
C(=C\c1ccco1)/C1=NN(Cc2ccccc2)CC1	0.78
CNC(=S)N/N=C/c1ccc(OC)c(Br)c1	1.22
Cc1ccnc(NC(c2ccc(N(C)C)cc2)c2ccc3ccc(C)nc3c2O)c1 (configuration not stated)	1.03
CC(CN(C)C)CN1c2ccccc2Sc2ccccc21 (configuration not stated)	0.42
CCOC(=O)CSc1nnnn1-c1ccccc1	3.72*
CCCCCOC(=O)C1=C(C)NC2=C(C(=O)CCC2)C1c1cc(Br)c(O)c(OC)c1 (configuration not stated)	0.25
Cc1ccc2onc(OC(=O)NC(C)(C)C)c2c1	0.11
Cc1oc2ccc(OC(=O)N3CCOCC3)cc2c1C(=O)OC(C)C	-0.19
CCOC(=O)c1c(NC(=O)CCC(=O)O)sc2c1CCCC2	2.2
Cc1nnsc1C(=O)Nc1ccc2c(c1)OCCO2	-1.57
